Inconclusive results are not listed. A call without a number means that no potency is given here. Calls of active or inactive are those of the source. Unless noted, the call rests on the fitted dose curve; in most records, active means well fitted curve in the direction sought with a large enough effect in the repeat runs; inconclusive means weak or mixed curves; inactive means no such curve, though single readings can be large; an effect the other way counts as inactive or inconclusive.
Columns and labels:
[1] = qHTS assay to identify small molecule agonists of the peroxisome proliferator-activated receptor delta (PPARd) signaling pathway - cell viability counter screen (AID 743211); further: nearly all actives have a fitted effect of over 55% in size
How it was run: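 Counter screen for cytotoxicity run in parallel with the PPARd reporter screen. Beta-lactamase reporter HEK293H cells exposed to compounds 17 h; ATP-based CellTiter-Glo luminescence quantified viability.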

[2] = target: Peroxisome proliferator-activated receptor delta (Homo sapiens) (UniProt Q03181); assay: qHTS assay to identify small molecule agonists of the peroxisome proliferator-activated receptor delta (PPARd) signaling pathway (AID 743212; calls by dose curve)
Chain of Peroxisome proliferator-activated receptor delta (Homo sapiens) (Q03181 whole entry, looked up): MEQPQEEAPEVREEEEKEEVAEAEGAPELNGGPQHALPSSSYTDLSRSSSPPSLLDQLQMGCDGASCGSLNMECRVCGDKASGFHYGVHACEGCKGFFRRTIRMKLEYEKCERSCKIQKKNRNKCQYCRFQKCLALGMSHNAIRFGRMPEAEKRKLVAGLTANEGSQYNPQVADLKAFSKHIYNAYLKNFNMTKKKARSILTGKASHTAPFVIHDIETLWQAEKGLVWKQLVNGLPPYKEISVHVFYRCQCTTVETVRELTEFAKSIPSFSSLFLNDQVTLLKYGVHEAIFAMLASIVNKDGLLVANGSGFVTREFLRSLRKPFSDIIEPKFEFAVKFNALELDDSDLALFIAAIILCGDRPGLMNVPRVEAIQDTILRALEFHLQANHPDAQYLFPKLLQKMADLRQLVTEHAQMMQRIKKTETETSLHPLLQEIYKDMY
How it was run: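 Read-out: beta-lactamase FRET fluorescence after 2 h room-temperature incubation with LiveBLAzer B/G substrate. Cells were HEK293H carrying a UAS-bla reporter for PPARd, treated at 37 C with DMSO-dissolved compounds.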

[3] = qHTS assay to identify small molecule antagonists of the peroxisome proliferator-activated receptor delta (PPARd) signaling pathway - cell viability counter screen (AID 743213); further: nearly all actives have a fitted effect of over 50% in size
How it was run: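 Same-well viability: cells pre-incubated 5 h, dosed with compound plus 300 nM L165041, kept 17 h at 37 C, FRET substrate 2 h RT, then CellTiter-Glo 30 min RT and luminescence.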

[4] = qHTS assay to identify small molecule agonists of the farnesoid-X-receptor (FXR) signaling pathway - cell viability counter screen (AID 743218); further: nearly all actives have a fitted effect of over 45% in size
How it was run: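 Viability of FXR-bla HEK 293T cells is measured by ATP-based CellTiter-Glo luminescence following 16 h compound treatment at 37 C and a prior 2 h room-temperature beta-lactamase substrate step.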

[5] = qHTS assay to identify small molecule antagonists of the farnesoid-X-receptor (FXR) signaling pathway - cell viability counter screen (AID 743221; active means well fitted cell-killing curve with a large enough effect in the repeat runs, not every such curve was filed as active; further: nearly all actives have a fitted effect of over 50% in size)
How it was run: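 Multiplexed counter screen: viability of FXR-bla HEK 293T cells under agonist stimulation by chenodeoxycholic acid (50 uM, final) and test compound for 16 h at 37 C, measured by CellTiter-Glo luminescence in the reporter wells.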

[6] = target: Vitamin D3 receptor (Homo sapiens) (UniProt P11473); assay: qHTS assay to identify small molecule agonists of the vitamin D receptor (VDR) signaling pathway (AID 743222; calls by dose curve)
Chain of Vitamin D3 receptor (Homo sapiens) (P11473 whole entry, looked up): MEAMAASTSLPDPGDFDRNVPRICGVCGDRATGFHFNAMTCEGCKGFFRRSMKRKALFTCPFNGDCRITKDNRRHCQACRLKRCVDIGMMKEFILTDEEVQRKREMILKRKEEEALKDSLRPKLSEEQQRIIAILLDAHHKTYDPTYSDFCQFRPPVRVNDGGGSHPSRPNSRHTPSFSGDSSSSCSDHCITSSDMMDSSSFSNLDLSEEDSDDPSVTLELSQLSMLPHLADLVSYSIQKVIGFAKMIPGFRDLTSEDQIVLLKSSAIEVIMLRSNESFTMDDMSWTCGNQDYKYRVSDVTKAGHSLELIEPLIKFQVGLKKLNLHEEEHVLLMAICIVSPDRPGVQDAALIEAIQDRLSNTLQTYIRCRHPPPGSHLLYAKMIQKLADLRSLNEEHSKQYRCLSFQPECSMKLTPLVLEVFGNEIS
How it was run: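 Fluorescence from cleaved LiveBLAzer B/G FRET substrate served as readout. VDR-bla cells had been treated 16 h at 37C with test compounds in DMSO, following a 4 h settling period, and substrate was loaded for 2 h at RT.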

[7] = target: Vitamin D3 receptor (Homo sapiens) (UniProt P11473); assay: qHTS assay to identify small molecule antagonists of the vitamin D receptor (VDR) signaling pathway (AID 743223; active means well fitted inhibition curve with a large enough effect in the signal ratio in the repeat runs, not every such curve was filed as active; the % refers to the signal ratio)
How it was run: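 Cells carrying a VDR-driven beta-lactamase reporter (VDR-bla) were co-treated with compound and 3 nM final 1alpha,25-dihydroxyvitamin D3 for 16 h at 37C; reporter activity was measured as FRET substrate fluorescence after 2 h at room temperature.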

[8] = qHTS assay to identify small molecule agonists of the vitamin D receptor (VDR) signaling pathway - cell viability counter screen (AID 743224); further: series mostly up to about 63 µM; nearly all actives have a fitted effect of over 50% in size
How it was run: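 Compounds were pin-transferred onto VDR-bla cells plated 4 h earlier; following 16 h incubation at 37C, cell viability was quantified by CellTiter-Glo luminescence after 30 min at room temperature.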

[9] = qHTS assay to identify small molecule antagonists of the vitamin D receptor (VDR) signaling pathway - cell viability counter screen (AID 743225); further: nearly all actives have a fitted effect of over 50% in size
How it was run: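 HEK293T VDR-bla; cpd + 1a,25-(OH)2D3 3 nM final, 16 h 37C/5% CO2; B/G FRET substrate 2 h RT; then CellTiter-Glo 30 min RT, luminescence.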

[10] = qHTS assay to identify small molecule agonists of the NFkB signaling pathway - cell viability counter screen (AID 1159515; calls by dose curve; further: series mostly up to about 61 µM; nearly all actives have a fitted effect of over 55% in size)
How it was run: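 Parallel cytotoxicity counter screen in ME-180 cells carrying an NFkB-response-element beta-lactamase reporter, 2,000 cells/well. Compound exposure lasted 5 hr at 37 C, 5% CO2. Cell viability was quantified by CellTiter-Glo luminescence.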

[11] = qHTS assay to identify small molecule agonists of the endoplasmic reticulum stress response signaling pathway (AID 1159516; active means well fitted activation curve with a large enough effect in the signal ratio in the repeat runs, not every such curve was filed as active; the % refers to the signal ratio)
How it was run: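 Using a HeLa line with an ESRE-driven beta-lactamase gene, agonist activity was measured by FRET substrate fluorescence (460 and 530 nm emission) after cells were treated with compounds for 5 hr at 37 C and 5% CO2.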

[12] = qHTS assay to identify small molecule agonists of the endoplasmic reticulum stress response signaling pathway - cell viability counter screen (AID 1159517; calls by dose curve)
How it was run: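 Steps: seed 1,500 ESRE-bla HeLa cells per well; incubate overnight at 37 C, 5% CO2; add compounds in DMSO for 5 hr; run FRET substrate 2 hr RT; add CellTiter-Glo, wait 30 min, read luminescence.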

[13] = qHTS assay to identify small molecule antagonists of the retinoid-related orphan receptor gamma (ROR-gamma) signaling pathway - cell viability counter screen (AID 1159520); further: nearly all actives have a fitted effect of over 50% in size
How it was run: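 Tet-on ROR gamma CHO cells were given compounds for 2 hr, then doxycycline hyclate at 1 uM final, and incubated 16 hr at 37 C. Viability was measured as ATP content by CellTiter-Glo luminescence.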

[14] = target: Nuclear receptor ROR-gamma (Homo sapiens) (UniProt P51449); assay: qHTS assay to identify small molecule antagonists of the retinoid-related orphan receptor gamma (ROR-gamma) signaling pathway (AID 1159521)
How it was run: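 Cells were plated, rested 4 h at 37 C, exposed to compounds for 2 h, then given 1 uM final doxycycline hyclate to induce RORγ expression. After 16 h, ONE-Glo luminescence from the ROR response element reporter was measured.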

[15] = qHTS assay to identify small molecule agonists of the AP-1 signaling pathway - cell viability counter screen (AID 1159525; calls by dose curve; further: nearly all actives have a fitted effect of over 55% in size)
How it was run: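 Same-well cytotoxicity counter screen of the Tox21 10K library in ME-180 cells. The readout is ATP-dependent luminescence after 5 h compound treatment. Data are normalised to DMSO and tetra n-octyl ammonium bromide controls.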

[16] = qHTS assay to identify small molecule agonists of the AP-1 signaling pathway (AID 1159526; calls by dose curve)
[17] = target: Peroxisome proliferator-activated receptor delta (Homo sapiens) (UniProt Q03181); assay: qHTS assay to identify small molecule antagonists of the peroxisome proliferator-activated receptor delta (PPARd) signaling pathway (AID 743215; active means well fitted inhibition curve with a large enough effect in the signal ratio in the repeat runs, not every such curve was filed as active; the % refers to the signal ratio;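 further: cells stimulated with agonist L165041 at 300 nM final during compound exposure; series mostly up to about 62 µM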)
How it was run: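 Plated HEK293H PPARd-bla cells rested 5 h at 37 C and 5% CO2. Compound, then agonist L165041 at 300 nM final, was added; 17 h at 37 C followed. Substrate loading, 2 h room temperature, fluorescence measured.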

[18] = target: Bile acid receptor (Homo sapiens) (UniProt Q96RI1); assay: qHTS assay to identify small molecule antagonists of the farnesoid-X-receptor (FXR) signaling pathway (AID 743217; active means well fitted inhibition curve with a large enough effect in the signal ratio in the repeat runs, not every such curve was filed as active; the % refers to the signal ratio; further: potency means the concentration at half of the fitted maximal effect)
Chain of Bile acid receptor (Homo sapiens) (Q96RI1 whole entry, looked up): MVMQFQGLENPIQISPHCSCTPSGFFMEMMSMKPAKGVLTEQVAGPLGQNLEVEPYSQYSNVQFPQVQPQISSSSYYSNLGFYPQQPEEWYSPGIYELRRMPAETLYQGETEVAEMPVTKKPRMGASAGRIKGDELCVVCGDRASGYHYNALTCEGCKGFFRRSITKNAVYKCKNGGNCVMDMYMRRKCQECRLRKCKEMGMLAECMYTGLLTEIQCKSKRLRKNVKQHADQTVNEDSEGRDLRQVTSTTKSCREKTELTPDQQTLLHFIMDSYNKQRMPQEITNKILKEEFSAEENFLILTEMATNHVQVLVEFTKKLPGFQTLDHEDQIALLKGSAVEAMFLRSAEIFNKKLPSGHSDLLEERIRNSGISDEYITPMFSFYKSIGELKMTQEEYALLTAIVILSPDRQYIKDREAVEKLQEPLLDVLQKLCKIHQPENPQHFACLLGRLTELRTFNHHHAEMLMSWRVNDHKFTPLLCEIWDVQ
How it was run: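 Screen of the Tox21 10K library in quantitative HTS format using FXR-UAS-bla HEK 293T reporter cells. Agonist chenodeoxycholic acid, 50 uM final, added with compounds; 16 h incubation at 37 °C; beta-lactamase FRET fluorescence measured.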

[19] = target: Bile acid receptor (Homo sapiens) (UniProt Q96RI1); assay: qHTS assay to identify small molecule agonists of the farnesoid-X-receptor (FXR) signaling pathway (AID 743220; active means well fitted activation curve with a large enough effect in the signal ratio in the repeat runs, not every such curve was filed as active; the % refers to the signal ratio)
How it was run: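 FXR-UAS-bla HEK 293T cells carrying a UAS-driven beta-lactamase reporter were plated for 5 h at 37C/5% CO2, then exposed to DMSO-dissolved Tox21 10K compounds for 16 h at 37C. A LiveBLAzer B/G FRET substrate was loaded for 2 h at room temperature before fluorescence reading.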

Compound | outcome [1] | outcome [2] | outcome [3] | outcome [4] | outcome [5] | outcome [6] | outcome [7] | outcome [8] | outcome [9] | outcome [10] | outcome [11] | outcome [12] | Potency [13] | Potency [14] | Potency [15] | Potency [16] | outcome [17] | Potency [18] | outcome [19]
N=C(N)c1ccc(OCCCCCOc2ccc(C(=N)N)cc2)cc1 | inactive | inactive | inactive | inactive | inactive | inactive | inactive | inactive | inactive | inactive | inactive | inactive | inactive | inactive | inactive | inactive | – | – | –
O=C(O)c1[nH]n(-c2ccc(S(=O)(=O)O)cc2)c(=O)c1N=Nc1ccc(S(=O)(=O)O)cc1 | inactive | inactive | inactive | inactive | inactive | inactive | inactive | inactive | inactive | inactive | inactive | inactive | inactive | inactive | inactive | inactive | inactive | inactive | inactive
Oc1ccc(/C=C/c2cc(O)cc(O)c2)cc1 | inactive | inactive | inactive | inactive | inactive | inactive | inactive | inactive | inactive | inactive | inactive | inactive | inactive | inactive | inactive | inactive | – | 24.5 µM (active) | inactive
C[C@]12C=CC(=O)C=C1CC[C@@H]1[C@@H]2[C@@H](O)C[C@@]2(C)[C@H]1CC[C@]2(O)C(=O)CO | inactive | inactive | inactive | inactive | inactive | – | – | inactive | inactive | inactive | inactive | inactive | inactive | inactive | inactive | inactive | – | – | –
NC(=O)c1ccccc1O | inactive | inactive | inactive | inactive | inactive | inactive | inactive | inactive | inactive | inactive | inactive | inactive | inactive | inactive | inactive | inactive | inactive | inactive | inactive
Cc1cn([C@H]2C[C@H](N=[N+]=[N-])[C@@H](CO)O2)c(=O)[nH]c1=O | inactive | inactive | inactive | inactive | inactive | inactive | inactive | inactive | inactive | inactive | inactive | inactive | inactive | inactive | inactive | inactive | inactive | inactive | inactive
Cc1cc(=O)[nH]c(=S)[nH]1 | inactive | inactive | inactive | inactive | inactive | inactive | inactive | inactive | inactive | inactive | inactive | inactive | inactive | inactive | inactive | inactive | inactive | inactive | inactive
Cc1ccc(O)cc1 | inactive | inactive | inactive | inactive | inactive | inactive | inactive | inactive | inactive | inactive | inactive | inactive | inactive | inactive | inactive | inactive | inactive | inactive | inactive
CCOc1ccc(NC(=O)CC(C)O)cc1 (stereo unspecified) | inactive | inactive | inactive | inactive | inactive | – | – | inactive | inactive | inactive | inactive | inactive | inactive | inactive | inactive | inactive | inactive | inactive | inactive
O=C(c1ccccc1)C(O)c1ccccc1 (stereo unspecified) | inactive | inactive | inactive | inactive | inactive | inactive | inactive | inactive | inactive | inactive | inactive | inactive | inactive | inactive | inactive | inactive | inactive | – | –
O=c1ccc2ccccc2o1 | inactive | – | inactive | inactive | inactive | – | – | inactive | inactive | inactive | inactive | inactive | inactive | inactive | inactive | inactive | – | inactive | inactive
CCCCOC(=O)CC(CC(=O)OCCCC)(OC(C)=O)C(=O)OCCCC | inactive | inactive | inactive | inactive | inactive | inactive | inactive | inactive | inactive | inactive | inactive | inactive | inactive | inactive | inactive | inactive | inactive | inactive | inactive
CC(=O)NS(=O)(=O)c1ccc(N)cc1 | inactive | inactive | inactive | inactive | inactive | inactive | inactive | inactive | inactive | inactive | inactive | inactive | inactive | inactive | inactive | inactive | inactive | – | –
Cc1cc(=O)n(-c2ccccc2)n1C | inactive | – | inactive | inactive | inactive | inactive | inactive | inactive | inactive | inactive | inactive | inactive | inactive | inactive | inactive | inactive | – | inactive | inactive
O=C(O)CS | inactive | inactive | inactive | inactive | inactive | inactive | inactive | inactive | inactive | inactive | inactive | inactive | inactive | – | inactive | inactive | inactive | – | –

Source: PubChem BioAssay (Tox21)
